According to PubChem BioAssay (NCI):
The panel holds about 83,000 compounds, 20% with a hit somewhere; the sample as a whole holds those more often.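 96-well plates, one dose, 48 hours. Percent growth reported; active if below 10.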 Active and inactive are the calls of the source.

Tests used:
Experiment in all cases: NCI-60 one-dose screen, 48 h (100 = growth as untreated, 0 = no growth, -100 = all killed)
Conditions in all cases: 10 µM unless noted
SR leukemia = system: SR leukemia
RPMI-8226 leukemia = system: RPMI-8226 leukemia
OVCAR-8 ovarian = system: OVCAR-8 ovarian
OVCAR-5 ovarian = system: OVCAR-5 ovarian
OVCAR-4 ovarian = system: OVCAR-4 ovarian
SK-OV-3 ovarian = system: SK-OV-3 ovarian
IGROV1 ovarian = system: IGROV1 ovarian
OVCAR-3 ovarian = system: OVCAR-3 ovarian
HS 578T breast = system: HS 578T breast
NCI/ADR-RES ovarian = system: NCI/ADR-RES ovarian
T-47D breast = system: T-47D breast
BT-549 breast = system: BT-549 breast
MDA-MB-435 melanoma = system: MDA-MB-435 melanoma
SW-620 colon = system: SW-620 colon
MCF7 breast = system: MCF7 breast
HCT-116 colon = system: HCT-116 colon
HCC-2998 colon = system: HCC-2998 colon
KM12 colon = system: KM12 colon

Measured: growth

CCCCCC(=O)Oc1ccc(/C(=C(\C)c2ccc(OC)cc2)c2ccc(OCCN3CCCCC3)cc2)cc1
inactive: OVCAR-8 ovarian 74.3% | OVCAR-5 ovarian 82.2% | OVCAR-4 ovarian 54.5% | SK-OV-3 ovarian 68.2% | IGROV1 ovarian 79% | OVCAR-3 ovarian 74.9% | HS 578T breast 64.9% | NCI/ADR-RES ovarian 71.2% | T-47D breast 34.8% | BT-549 breast 72.6% | MDA-MB-435 melanoma 62.6% | SW-620 colon 65.1% | MCF7 breast 24.8% | HCT-116 colon 53.2% | HCC-2998 colon 66.7% | KM12 colon 52.8%
active: SR leukemia -2% | RPMI-8226 leukemia 9.96%

O=C(Cc1ccc(/C=C/C(=O)c2ncc[nH]2)cc1)Nc1ccc(F)cc1
inactive: OVCAR-5 ovarian 49.1% | OVCAR-4 ovarian 36.6% | SK-OV-3 ovarian 52% | IGROV1 ovarian 39% | HS 578T breast 35.4% | NCI/ADR-RES ovarian 14.5% | T-47D breast 19.3% | BT-549 breast 22.4% | MDA-MB-435 melanoma 32.6% | MCF7 breast 11.3% | HCT-116 colon 26.8% | HCC-2998 colon 79.7%
active: SR leukemia -2.77% | RPMI-8226 leukemia -17.9% | OVCAR-8 ovarian -6.92% | OVCAR-3 ovarian 2.36% | SW-620 colon 4.06% | KM12 colon 8.05%

COc1cc(C)c(C2C(C#N)=C(N)Oc3n[nH]c(-c4cccs4)c32)cc1C(C)C (stereo unspecified)
inactive: SR leukemia 87.1% | RPMI-8226 leukemia 87.5% | OVCAR-8 ovarian 89.1% | OVCAR-5 ovarian 115% | OVCAR-4 ovarian 103% | SK-OV-3 ovarian 98% | IGROV1 ovarian 108% | OVCAR-3 ovarian 109% | HS 578T breast 103% | NCI/ADR-RES ovarian 103% | T-47D breast 84.4% | BT-549 breast 102% | MDA-MB-435 melanoma 105% | SW-620 colon 101% | MCF7 breast 91.5% | HCT-116 colon 103% | HCC-2998 colon 93.5% | KM12 colon 98.6%

N#CN1CCC[C@H]1C(=O)N1CCc2c(-c3[nH]nc4ncccc34)cccc21
inactive: RPMI-8226 leukemia 18.1% | OVCAR-5 ovarian 56.3% | OVCAR-4 ovarian 18.5% | IGROV1 ovarian 17.1% | T-47D breast 13% | SW-620 colon 15.1%
active: SR leukemia 6.84% | OVCAR-8 ovarian 1.11% | SK-OV-3 ovarian -1.17% | OVCAR-3 ovarian -32% | HS 578T breast -2.6% | NCI/ADR-RES ovarian 8.38% | BT-549 breast -37.6% | MDA-MB-435 melanoma -61.6% | MCF7 breast 5.76% | HCT-116 colon -19.6% | HCC-2998 colon -6.99% | KM12 colon -14%

O=C1OC(c2ccccc2)C(O)=C1c1ccccc1 (stereo unspecified)
inactive: SR leukemia 109% | RPMI-8226 leukemia 96.5% | OVCAR-8 ovarian 100% | OVCAR-5 ovarian 99.2% | OVCAR-4 ovarian 121% | SK-OV-3 ovarian 115% | IGROV1 ovarian 111% | OVCAR-3 ovarian 102% | HS 578T breast 110% | NCI/ADR-RES ovarian 116% | T-47D breast 111% | BT-549 breast 111% | MDA-MB-435 melanoma 105% | SW-620 colon 110% | MCF7 breast 95.4% | HCT-116 colon 107% | HCC-2998 colon 127% | KM12 colon 95.7%

CCOC(=O)c1c(C)oc2ncnc(N3CCN(C(=O)COc4ccc(SC)cc4)CC3)c12
inactive: SR leukemia 84.3% | RPMI-8226 leukemia 81.6% | OVCAR-8 ovarian 87.6% | OVCAR-5 ovarian 98.2% | OVCAR-4 ovarian 75% | SK-OV-3 ovarian 86.1% | IGROV1 ovarian 90.4% | OVCAR-3 ovarian 100% | HS 578T breast 81.7% | NCI/ADR-RES ovarian 85.7% | T-47D breast 61.7% | BT-549 breast 90.8% | MDA-MB-435 melanoma 103% | SW-620 colon 102% | MCF7 breast 92.6% | HCT-116 colon 91.6% | HCC-2998 colon 110% | KM12 colon 95.6%

CN(C)c1ccc(N=Nc2ccc(Br)cn2)c(O)c1
active: SR leukemia 3.15% | OVCAR-4 ovarian 1.05%
inactive: RPMI-8226 leukemia 11.9% | OVCAR-8 ovarian 15.5% | OVCAR-5 ovarian 59.6% | SK-OV-3 ovarian 25.9% | IGROV1 ovarian 16% | OVCAR-3 ovarian 14.8% | HS 578T breast 64% | NCI/ADR-RES ovarian 12.8% | T-47D breast 30.2% | BT-549 breast 38.2% | MDA-MB-435 melanoma 33% | SW-620 colon 26.1% | MCF7 breast 10.4% | HCT-116 colon 25.5% | HCC-2998 colon 34.3% | KM12 colon 26.7%

CN1CCN(CCCOc2cccc3nc(Nc4ccc(Cl)c(F)c4)ccc23)CC1
inactive: RPMI-8226 leukemia 23.9% | OVCAR-8 ovarian 85% | OVCAR-5 ovarian 58.6% | OVCAR-4 ovarian 65.4% | SK-OV-3 ovarian 82.7% | IGROV1 ovarian 65.7% | OVCAR-3 ovarian 69.9% | HS 578T breast 52.7% | NCI/ADR-RES ovarian 49.7% | T-47D breast 38.5% | BT-549 breast 80% | MDA-MB-435 melanoma 25.3% | HCT-116 colon 31.6% | HCC-2998 colon 55.2%
active: SR leukemia -16% | SW-620 colon -34.1% | MCF7 breast -43.1% | KM12 colon -34.7%

O=C1C=CC(=O)N1c1ccc2c(c1)Cc1cc(F)ccc1-2
inactive: SR leukemia 70.6% | RPMI-8226 leukemia 28.2% | OVCAR-8 ovarian 99.4% | OVCAR-5 ovarian 93.5% | OVCAR-4 ovarian 83.3% | SK-OV-3 ovarian 103% | IGROV1 ovarian 94% | OVCAR-3 ovarian 115% | HS 578T breast 97.8% | NCI/ADR-RES ovarian 105% | T-47D breast 103% | BT-549 breast 105% | MDA-MB-435 melanoma 102% | SW-620 colon 98.1% | MCF7 breast 90.2% | HCT-116 colon 94.3% | HCC-2998 colon 93.3% | KM12 colon 102%

COc1ccc(NC(=O)c2ccc(/C=C/C(=O)c3ncc[nH]3)cc2)cc1
inactive: SR leukemia 13.4% | RPMI-8226 leukemia 16.7% | OVCAR-8 ovarian 64.7% | OVCAR-5 ovarian 107% | OVCAR-4 ovarian 82.5% | SK-OV-3 ovarian 96.9% | IGROV1 ovarian 78% | OVCAR-3 ovarian 31.1% | HS 578T breast 94.7% | NCI/ADR-RES ovarian 77.4% | T-47D breast 68.5% | BT-549 breast 78.8% | MDA-MB-435 melanoma 67.1% | SW-620 colon 34.5% | MCF7 breast 25.1% | HCT-116 colon 71.5% | HCC-2998 colon 83.9% | KM12 colon 27.5%

CCN(CC)c1ccc(-c2cc(-c3cc(OC)c(OC)c(OC)c3)nc(N3CCOCC3)c2C#N)cc1
active: SR leukemia -8.39% | RPMI-8226 leukemia -33.1% | OVCAR-8 ovarian -28.4% | OVCAR-5 ovarian 5.94% | MDA-MB-435 melanoma -27.5%
inactive: OVCAR-4 ovarian 38.2% | SK-OV-3 ovarian 51.8% | IGROV1 ovarian 19.5% | OVCAR-3 ovarian 32.8% | HS 578T breast 55.8% | NCI/ADR-RES ovarian 27.6% | T-47D breast 22.2% | BT-549 breast 38.6% | SW-620 colon 30.8% | MCF7 breast 29.8% | HCT-116 colon 10.5% | HCC-2998 colon 29.9% | KM12 colon 27.1%

CC1CCNC(C)C1 (stereo unspecified)
inactive: SR leukemia 105% | RPMI-8226 leukemia 98.2% | OVCAR-8 ovarian 107% | OVCAR-5 ovarian 113% | OVCAR-4 ovarian 99.6% | SK-OV-3 ovarian 99.6% | IGROV1 ovarian 116% | OVCAR-3 ovarian 112% | HS 578T breast 104% | NCI/ADR-RES ovarian 106% | T-47D breast 104% | BT-549 breast 105% | MDA-MB-435 melanoma 107% | SW-620 colon 100% | MCF7 breast 96.8% | HCT-116 colon 108% | HCC-2998 colon 103% | KM12 colon 106%

CCOC(=O)c1c(C)oc2ncnc(N3CCN(C(=S)Nc4ccccc4)CC3)c12
inactive: SR leukemia 94.5% | RPMI-8226 leukemia 83.3% | OVCAR-8 ovarian 94% | OVCAR-5 ovarian 90% | OVCAR-4 ovarian 85.1% | SK-OV-3 ovarian 96.9% | IGROV1 ovarian 95.4% | OVCAR-3 ovarian 103% | HS 578T breast 87% | NCI/ADR-RES ovarian 90.3% | T-47D breast 78.7% | BT-549 breast 92.4% | MDA-MB-435 melanoma 102% | SW-620 colon 90.5% | MCF7 breast 93.1% | HCT-116 colon 97.3% | HCC-2998 colon 99.3% | KM12 colon 96.4%

O=C(CN1C(=O)/C(=C/c2ccc(Cl)cc2)SC1=S)NCCCN1CCOCC1
inactive: SR leukemia 97.8% | RPMI-8226 leukemia 96% | OVCAR-8 ovarian 103% | OVCAR-5 ovarian 103% | OVCAR-4 ovarian 93.5% | SK-OV-3 ovarian 97.8% | IGROV1 ovarian 108% | OVCAR-3 ovarian 101% | HS 578T breast 84.2% | NCI/ADR-RES ovarian 99.9% | T-47D breast 84.3% | BT-549 breast 102% | MDA-MB-435 melanoma 102% | SW-620 colon 102% | MCF7 breast 92.8% | HCT-116 colon 102% | HCC-2998 colon 102% | KM12 colon 104%

COc1cc2c(cc1-c1c(C)noc1C)ncc1nc(-c3ccccn3)n([C@H](C)COC(F)F)c12
active: RPMI-8226 leukemia 8.62% | SK-OV-3 ovarian 9.97% | HS 578T breast 3.88%
inactive: SR leukemia 27.8% | OVCAR-8 ovarian 35.1% | OVCAR-5 ovarian 76.6% | OVCAR-4 ovarian 52.6% | IGROV1 ovarian 52.6% | OVCAR-3 ovarian 47.4% | NCI/ADR-RES ovarian 33.6% | T-47D breast 35.2% | BT-549 breast 57.7% | MDA-MB-435 melanoma 46.4% | SW-620 colon 65.1% | MCF7 breast 19.7% | HCT-116 colon 35.5% | HCC-2998 colon 49% | KM12 colon 47.4%

COc1ccc(-n2nc(C)c3c(Nc4ccc(NC(=O)Nc5ccc(Cl)c(C(F)(F)F)c5)cc4)ncnc32)cc1
inactive: SR leukemia 20.8% | OVCAR-4 ovarian 20.8% | IGROV1 ovarian 18.6% | BT-549 breast 17.2% | SW-620 colon 14.3% | HCC-2998 colon 15.6%
active: RPMI-8226 leukemia 0.105% | OVCAR-8 ovarian 5.05% | OVCAR-5 ovarian 4.07% | SK-OV-3 ovarian 1.72% | OVCAR-3 ovarian 5.65% | HS 578T breast -12% | NCI/ADR-RES ovarian 1.32% | T-47D breast 1.89% | MDA-MB-435 melanoma -9.88% | MCF7 breast 1.4% | HCT-116 colon 7.03% | KM12 colon 6.08%

Clc1ccc2c(NCCCNc3nc(-n4ccnc4)nc4ccccc34)ccnc2c1
inactive: SR leukemia 58.4% | RPMI-8226 leukemia 69.3% | OVCAR-8 ovarian 86.2% | OVCAR-5 ovarian 96.3% | OVCAR-4 ovarian 75% | SK-OV-3 ovarian 94.5% | IGROV1 ovarian 79.1% | OVCAR-3 ovarian 90.2% | HS 578T breast 84.6% | NCI/ADR-RES ovarian 101% | T-47D breast 70.3% | BT-549 breast 82.8% | MDA-MB-435 melanoma 92.6% | SW-620 colon 89.8% | MCF7 breast 76.5% | HCT-116 colon 88.3% | HCC-2998 colon 106% | KM12 colon 88.5%
